# Reference: PubChem BioAssay (Tox21)
# A number with no mark means an inactive call. Records with an inconclusive call do not appear. Entries that show only a call come without a potency. Active and inactive are the calls of the source. Unless noted, calls come from the whole dose curve; as a rule, active = well fitted curve in the direction sought with a large enough effect in the repeat runs; inconclusive = weak or mixed curves; inactive = no such curve, though single readings can be large; an effect the other way counts as inactive or inconclusive.
# Legend:
# [1] = qHTS assay to identify small molecule agonists of H2AX (AID 1224845; active = well fitted activation curve with a large enough effect in the signal ratio in the repeat runs, not every such curve was filed as active; the % refers to the signal ratio)
# Summary of the method: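 Wild-type CHO-K1 cells, plated overnight, exposed 3hr at 37C to 15 concentrations (0.76% DMSO final). Lysed, then HTRF anti-pH2AX (S139) cryptate and anti-H2AX-d2 antibodies, 24 hr room temperature; 665/620 nm emission read.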
# [2] = qHTS assay to identify small molecule agonists of the hypoxia (HIF-1) signaling pathway (AID 1224846; active = well fitted activation curve with a large enough effect in the signal ratio in the repeat runs, not every such curve was filed as active; the % refers to the signal ratio)
# Summary of the method: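 Reporter induction in HRE-bla ME-180 cells is taken as agonism: cells sit 5 hrs after plating, receive compounds or DMSO only, incubate 17 hrs at 37C under 5% CO2, and are loaded with CCF4-AM for beta-lactamase FRET measurement.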
# [3] = qHTS assay to identify small molecule agonists of H2AX - cell viability counter screen (AID 1224847; calls by dose curve; note: top concentration of the series differs between compounds; nearly all actives have a fitted effect of over 30% in size)
# Summary of the method: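 We seed wild-type CHO-K1 cells overnight, treat them for 3 hr at 37C with compounds in 15-concentration series, and quantify remaining viability by CellTiter-Glo luminescence.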
# [4] = qHTS assay to identify small molecule antagonists of the estrogen related receptor (ERR) signaling pathway from Tox21 library (AID 1224848); note: nearly all actives have a fitted effect of over 50% in size
# Summary of the method: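 Quantitative high-throughput format: ERR reporter cells (2,000/well) pre-incubated 6 h, treated 18 h at 37 C with compounds in DMSO alongside positive and negative controls, then read by ONE-Glo luminescence.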
# [5] = qHTS assay to identify small molecule agonists of the estrogen related receptor (ERR) signaling pathway from Tox21 library (AID 1224849; calls by dose curve; note: nearly all actives have a fitted effect of over 15% in size); conditions: ERR reporter cell line, ONE-Glo luciferase, 18 h; at 92.4 µM (top of the series) unless noted
# Summary of the method: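 Tox21 compounds tested for ERR agonism in an NTP reporter cell line: 18 h treatment at 37 C, then ONE-Glo luminescence.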
# [6] = qHTS RealTime-Glo MT Cell Viability Assay in HEK293 cells - 32 hour (AID 1224868); note: top concentration of the series differs between compounds; nearly all actives have a fitted effect of over 50% in size
# Summary of the method: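 Quantitative high-throughput screen of the Tox21 10K library in HEK293: cells and RealTime-Glo reagents plated together, compound added at 5 h, luminescence monitored through 40 h at 37 C.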
# [7] = A CellTox Green Cytotoxicity Assay to monitor cytotoxicity in HEK293 cells - 0 hour (AID 1224869); note: nearly all actives have a fitted effect of over 50% in size
# Summary of the method: (§1)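 Tox21 screen in HEK293: membrane-impermeant cyanine dye fluoresces on binding dead-cell DNA; compound pinned 5 h post-seeding, plates held at 37 C, signal read repeatedly through 40 h.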
# [8] = qHTS RealTime-Glo MT Cell Viability Assay in HepG2 cells - 40 hour (AID 1224870); note: nearly all actives have a fitted effect of over 50% in size
# Summary of the method: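 HepG2 cells (600/well) mixed with RealTime-Glo MT reagent, settled 5 h at 37 C/5% CO2 before compound addition. Nonlytic NanoLuc luminescence from viable-cell prosubstrate reduction read repeatedly during 40 h treatment at 37 C.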
# [9] = A CellTox Green Cytotoxicity Assay to monitor cytotoxicity in HEK293 cells - 40 hour (AID 1224871); note: nearly all actives have a fitted effect of over 45% in size; note: potency is the fitted concentration of half-maximal effect
# Summary of the method: as §1
# [10] = qHTS RealTime-Glo MT Cell Viability Assay in HepG2 cells - 24 hour (AID 1224867); note: nearly all actives have a fitted effect of over 50% in size
# Summary of the method: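 Compound treatment began 5 h after plating HepG2 cells (600/well) with NanoLuc luciferase and prosubstrate. Plates stayed at 37 C for 40 h; luminescence was captured at six time points, 0 h through 40 h.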
Structure (SMILES),outcome [1],outcome [2],Potency [3],Potency [4],"activity change, positive = activation [5]",Potency [6],outcome [7],Potency [8],Potency [9],Potency [10]
N#CN=C1SCCN1Cc1ccc(Cl)nc1,inactive,inactive,inactive,inactive,7.53%,inactive,inactive,inactive,inactive,
CCN(CCO)CCn1c(Cc2ccccc2)nc2c1c(=O)n(C)c(=O)n2C,inactive,inactive,inactive,inactive,-1.48% [at 42.5 µM],inactive,inactive,inactive,inactive,
CN1C(=O)COc2c(C(=O)NC3CN4CCC3CC4)cc(Cl)cc21 (stereo not drawn),inactive,inactive,inactive,,,inactive,inactive,inactive,inactive,inactive
C=CC1(C)OC(=O)N(c2cc(Cl)cc(Cl)c2)C1=O (stereo not drawn),inactive,inactive,inactive,,,inactive,inactive,inactive,inactive,inactive
CCN[C@H](C)Cc1cccc(C(F)(F)F)c1,inactive,inactive,inactive,,,inactive,inactive,inactive,,inactive
O=C(NC(O)C(Cl)(Cl)Cl)NC(O)C(Cl)(Cl)Cl (stereo not drawn),inactive,inactive,inactive,,,inactive,inactive,inactive,inactive,inactive
CCOC(=O)C(Cl)Cc1cc(-n2nc(C)n(C(F)F)c2=O)c(F)cc1Cl (stereo not drawn),inactive,inactive,inactive,,,inactive,inactive,inactive,inactive,inactive
O=C(O)CBr,inactive,inactive,inactive,inactive,-0.0549%,inactive,inactive,inactive,inactive,
Clc1ccc(C(Cl)(Cl)Cl)cn1,inactive,inactive,inactive,,,inactive,inactive,inactive,34.7 µM (active),inactive
COc1cccc(C=O)c1,inactive,inactive,inactive,inactive,0.51%,inactive,inactive,inactive,inactive,
CCCC(C)(COC(N)=O)COC(N)=O,inactive,inactive,inactive,inactive,0.442%,,inactive,inactive,inactive,
C=CCc1cc(OC)c2c(c1)OCO2,inactive,inactive,inactive,,,inactive,inactive,inactive,,inactive
ClCCN1CCCC1,inactive,inactive,inactive,,,inactive,inactive,inactive,inactive,inactive
COC[C@@H](NC(C)=O)C(=O)NCc1ccccc1,inactive,inactive,inactive,inactive,4.5% [at 42.5 µM],,inactive,,inactive,
C[C@]12C=CC(=O)C=C1CC[C@@H]1[C@@H]2CC[C@@]2(C)[C@H]1CC[C@]2(C)O,inactive,inactive,inactive,,-17.6% [at 42.5 µM],inactive,inactive,inactive,inactive,inactive
Oc1ccc(Cc2ccc(O)cc2)cc1,inactive,inactive,inactive,inactive,5.91%,,inactive,inactive,inactive,inactive
CCC1(CC)C(=O)C=CNC1=O,inactive,inactive,inactive,inactive,4.55% [at 42.5 µM],,inactive,,inactive,inactive
O=c1[nH]c2ccccc2n1C1CCNCC1,inactive,inactive,inactive,,,inactive,inactive,inactive,inactive,inactive
CCCOC(=O)c1cncn1C(C)c1ccccc1 (stereo not drawn),inactive,inactive,inactive,inactive,0.709% [at 42.5 µM],inactive,inactive,inactive,inactive,
CCCOc1nn(C(=O)NS(=O)(=O)c2ccccc2C(=O)OC)c(=O)n1C,inactive,inactive,inactive,,,inactive,inactive,inactive,inactive,inactive
CCNc1nc(NCC)nc(SC)n1,inactive,inactive,inactive,,,inactive,inactive,inactive,inactive,inactive
ClCOCCl,inactive,inactive,inactive,,,inactive,inactive,,inactive,inactive
COc1cc(CCN)cc(OC)c1OC,inactive,inactive,inactive,,,inactive,inactive,,inactive,inactive
C[N+]1(C)CCCCC1,inactive,inactive,inactive,,,,inactive,inactive,inactive,inactive
CN(CCO)CCO,inactive,inactive,inactive,,,inactive,,inactive,inactive,inactive
BrCC1CO1 (stereo not drawn),inactive,inactive,inactive,,,inactive,inactive,inactive,inactive,inactive
CON(C)C(=O)Nc1ccc(Br)cc1,inactive,inactive,inactive,,,inactive,,inactive,inactive,inactive
CCOC(=O)CCl,inactive,inactive,inactive,,,inactive,inactive,inactive,inactive,inactive
